Here are results for 55 compounds from publication PMC4336329 (PLoS ONE, 2015).

The campaign covered roughly 310,000 compounds. About 14,000 (4.5%) showed an effect of 50% or more. Effects have a minus sign here. The entries come from a sample that favours strong results as a whole.
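Also: peak tail current of the secondary pulse compared with the same well before compound.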

human ether-à-go-go-related gene (hERG) potassium channel, sequence (Q12809 whole entry, looked up): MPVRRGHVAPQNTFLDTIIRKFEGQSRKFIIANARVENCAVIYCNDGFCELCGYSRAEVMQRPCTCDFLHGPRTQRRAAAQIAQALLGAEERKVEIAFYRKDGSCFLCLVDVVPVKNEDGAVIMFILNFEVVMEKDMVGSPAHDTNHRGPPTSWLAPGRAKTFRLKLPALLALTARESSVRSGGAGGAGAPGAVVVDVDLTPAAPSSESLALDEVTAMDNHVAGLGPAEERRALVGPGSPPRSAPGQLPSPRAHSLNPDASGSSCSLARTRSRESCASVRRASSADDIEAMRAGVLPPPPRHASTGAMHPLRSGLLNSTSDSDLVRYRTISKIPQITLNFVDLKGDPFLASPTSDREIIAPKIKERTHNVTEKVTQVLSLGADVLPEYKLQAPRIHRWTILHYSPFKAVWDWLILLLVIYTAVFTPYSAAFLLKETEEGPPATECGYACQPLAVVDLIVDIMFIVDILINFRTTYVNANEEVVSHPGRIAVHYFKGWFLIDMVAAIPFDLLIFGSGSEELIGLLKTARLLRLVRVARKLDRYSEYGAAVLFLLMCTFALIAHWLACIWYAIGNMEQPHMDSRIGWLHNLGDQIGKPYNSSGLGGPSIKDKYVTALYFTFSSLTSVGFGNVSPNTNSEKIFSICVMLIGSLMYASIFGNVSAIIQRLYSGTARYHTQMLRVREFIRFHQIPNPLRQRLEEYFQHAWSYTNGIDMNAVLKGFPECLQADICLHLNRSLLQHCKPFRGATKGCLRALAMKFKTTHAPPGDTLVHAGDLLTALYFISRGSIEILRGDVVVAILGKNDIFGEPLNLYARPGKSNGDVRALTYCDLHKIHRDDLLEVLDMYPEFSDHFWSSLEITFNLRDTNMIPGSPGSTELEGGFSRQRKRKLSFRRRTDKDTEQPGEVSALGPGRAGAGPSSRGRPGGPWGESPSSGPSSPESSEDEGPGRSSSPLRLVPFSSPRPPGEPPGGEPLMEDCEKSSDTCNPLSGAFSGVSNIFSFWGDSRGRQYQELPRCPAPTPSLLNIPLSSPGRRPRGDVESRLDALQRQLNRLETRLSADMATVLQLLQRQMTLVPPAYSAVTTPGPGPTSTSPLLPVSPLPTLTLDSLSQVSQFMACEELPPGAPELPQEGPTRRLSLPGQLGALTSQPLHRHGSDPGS

The assay addresses human ether-à-go-go-related gene (hERG) potassium channel (human, UniProt Q12809). In words: primary screen, population patch clamp on CHO cells stably expressing hERG; higher = less effect of the substance.
`O=c1nc(-c2ccccc2)c2ccccc2[nH]1`: the “hERG current change (%, negative = inhibition) at 10uM” value is -1.29%.

In the case of `COc1cccc(-c2sc3ccc(OC)cc3c2C#CCCO)c1`, the “hERG current change (%, negative = inhibition) at 10uM” value is -7.87%.

As to `O=C1Nc2ccccc2C1(O)c1ccccc1O` (stereo not shown), the “hERG current change (%, negative = inhibition) at 10uM” value is on record as 34.6%.

`O=C(c1ccccc1F)N1CCN(c2ccc([N+](=O)[O-])c3cccnc23)CC1`: the “hERG current change (%, negative = inhibition) at 10uM” value is -65.5%.

`O=C(CN1CCN(c2ccccn2)CC1)Nc1ccc2ccccc2c1`: the “hERG current change (%, negative = inhibition) at 10uM” value is on record as -43.9%.

Regarding `COc1ccc(NC(=O)OCCN2CCN(Cc3ccccc3)CCC2=O)cc1`, the “hERG current change (%, negative = inhibition) at 10uM” value amounted to -9.25%.

As for `Clc1ccc(CN2CCC(c3ccccc3)CC2)cc1`, the “hERG current change (%, negative = inhibition) at 10uM” value is recorded as -59.1%.

As to `Cc1[nH]n(-c2ccccc2)c(=O)c1/C=N/N1C(=O)c2cccc3cccc(c23)C1=O`, the “hERG current change (%, negative = inhibition) at 10uM” value came to 3.73%.

In the case of `O=c1cc(-c2ccc([N+](=O)[O-])cc2)c2cc3c(cc2[nH]1)OCCO3`, the “hERG current change (%, negative = inhibition) at 10uM” value is given as -12%.

On to `COc1ccc(C2(C)NC(=O)N(CC(=O)Nc3ccc(S(=O)(=O)N4CCCC4)cc3)C2=O)cc1` (stereo not shown), for which the “hERG current change (%, negative = inhibition) at 10uM” value is -2.91%.

Turning to `C=CCn1c(SCC(=O)OCC)nc2cc(C(=O)NCc3ccco3)ccc2c1=O`, the “hERG current change (%, negative = inhibition) at 10uM” value is -17.6%.

Consider `CSc1ccccc1OCc1cc(C(=O)N2CCC(c3ccncc3)CC2)no1`, for which the “hERG current change (%, negative = inhibition) at 10uM” value was -58.5%.

As to `CC(C)CC(=O)NC1(C(F)(F)F)C(=O)Nc2c1c(=O)n(C)c(=O)n2C` (stereo not shown), the “hERG current change (%, negative = inhibition) at 10uM” value is 10.5%.

Consider `O/N=C/C1=C(Cl)c2ccccc2CC1`, for which the “hERG current change (%, negative = inhibition) at 10uM” value was -4.9%.

With `COc1cccc(NC(=O)C2(S(=O)(=O)c3ccc(Cl)cc3)CC2)c1`, the “hERG current change (%, negative = inhibition) at 10uM” value is -15.9%.

In the case of `COc1cccc(CN2C(=O)CCC2(C)C(=O)NC2CCCCC2)c1` (stereo not shown), the “hERG current change (%, negative = inhibition) at 10uM” value was 12.9%.

`O=C(c1ccc(Cl)cc1[N+](=O)[O-])N1CCN(c2ccccn2)CC1`: the “hERG current change (%, negative = inhibition) at 10uM” value is reported as -34%.

`CC(NC(=O)c1ccc(OC2CCN(Cc3ccccn3)CC2)cc1)c1nccs1` (stereo not shown): the “hERG current change (%, negative = inhibition) at 10uM” value is listed as -10.3%.

Take `CC(=O)Nc1ccc(Nc2ccc3c4c(cc(=O)n3C)-c3ccccc3C(=O)c24)cc1`: the “hERG current change (%, negative = inhibition) at 10uM” value is listed as 9.74%.

For the compound `Cc1ccc(/C=N/Nc2ccc(Cl)nn2)cc1`, the “hERG current change (%, negative = inhibition) at 10uM” value was -0.808%.

For the compound `COc1ccccc1C(=O)C1CCCN(Cc2cccc(OCCO)c2)C1` (stereo not shown), the “hERG current change (%, negative = inhibition) at 10uM” value was -19.6%.

In the case of `O=C(CSc1nc2ccccc2c(=O)n1CCCC(=O)N1CCCC1)NCc1ccco1`, the “hERG current change (%, negative = inhibition) at 10uM” value is reported as -62.4%.

Consider `C/C=C/C1=CC(=O)C[C@H](c2ccc(Cl)cc2)C1`, for which the “hERG current change (%, negative = inhibition) at 10uM” value is given as -63.9%.

As to `Cc1cc(=O)[nH]c(SCCCOc2ccccc2Cl)n1`, the “hERG current change (%, negative = inhibition) at 10uM” value is listed as 3.82%.

Consider `COc1ccc(C(CC(=O)N2CCCC2)c2ccc(F)cc2)cc1` (stereo not shown), for which the “hERG current change (%, negative = inhibition) at 10uM” value was -71.5%.

With `CCOc1cc(/C=N/NC(=O)NN(C)c2ncc(C(F)(F)F)cc2Cl)ccc1O`, the “hERG current change (%, negative = inhibition) at 10uM” value was -54.3%.

For `N#Cc1ccc(OCCN2C(=O)NC3(CCSC3)C2=O)cc1` (stereo not shown), the “hERG current change (%, negative = inhibition) at 10uM” value was -57.2%.

Consider `O=C(NCC1CCCO1)c1ccc(NC(=O)c2cccc([N+](=O)[O-])c2)cc1` (stereo not shown), for which the “hERG current change (%, negative = inhibition) at 10uM” value is on record as 3.68%.

Take `Cc1ccc(S(=O)(=O)CCC(=O)Nc2ccc3c(c2)OCO3)cc1`: the “hERG current change (%, negative = inhibition) at 10uM” value is listed as -16%.

Regarding `O=C(CSc1nnc(CNC(=O)c2ccco2)o1)Nc1nc2ccccc2s1`, the “hERG current change (%, negative = inhibition) at 10uM” value was 16.1%.

Turning to `CCN(CC)c1ccc(/C=C/c2ccc3ccc(OC)cc3[n+]2CC)cc1.[I-]`, the “hERG current change (%, negative = inhibition) at 10uM” value is -82%.

As to `NS(=O)(=O)c1ccc(CCNC(=O)C2CCN(S(=O)(=O)c3cnc[nH]3)CC2)cc1`, the “hERG current change (%, negative = inhibition) at 10uM” value is listed as -2.97%.

For the compound `O=C(NCCC1=CCCCC1)c1ccc([N+](=O)[O-])cc1`, the “hERG current change (%, negative = inhibition) at 10uM” value was -14.9%.

`CC(C)(C)c1cc(CCC(=O)Nc2ccncc2)cc(C(C)(C)C)c1O`: the “hERG current change (%, negative = inhibition) at 10uM” value turned out to be -16.6%.

For the compound `CCCCC1=CC2=CC(=O)C(C)(OC(=O)CC)C(=O)C2=CN1c1ccccc1` (stereo not shown), the “hERG current change (%, negative = inhibition) at 10uM” value came out at 1.5%.

As for `Cc1ccc(NC(=O)c2ccc([N+](=O)[O-])cc2)cc1S(=O)(=O)N(C)C`, the “hERG current change (%, negative = inhibition) at 10uM” value is -39.6%.

Turning to `CC(=O)Nc1ccc(N2CCN(c3ccc(F)cc3)CC2)cc1`, the “hERG current change (%, negative = inhibition) at 10uM” value is recorded as 18.4%.

Regarding `CN1CCN(S(=O)(=O)c2cccc(C(=O)N(Cc3nnc(-c4ccc(Cl)cc4)o3)C3CC3)c2)CC1`, the “hERG current change (%, negative = inhibition) at 10uM” value is reported as -49.3%.

In the case of `Cc1[nH]nc2c1C1(CCC3(CC1)OCCO3)C(C#N)=C(N)O2`, the “hERG current change (%, negative = inhibition) at 10uM” value was -0.214%.

`CCOC(=O)C1=C(C)N=c2s/c(=C\c3ccc(O)c([N+](=O)[O-])c3)c(=O)n2C1c1ccccc1OC` (stereo not shown): the “hERG current change (%, negative = inhibition) at 10uM” value is reported as -61.7%.

With `Cn1c(SCC(N)=O)nnc1C1CCN(S(=O)(=O)c2ccccc2C(F)(F)F)CC1`, the “hERG current change (%, negative = inhibition) at 10uM” value was 13.3%.

As for `O=[N+]([O-])c1ccc(O)c(Nc2c([N+](=O)[O-])ccc3nonc23)c1`, the “hERG current change (%, negative = inhibition) at 10uM” value is given as 16%.

Take `CC(=O)c1cccc(CN2CCC(CO)(Cc3ccccc3)CC2)c1`: the “hERG current change (%, negative = inhibition) at 10uM” value was -22.9%.

Regarding `O=C(NCCCc1nc2ccccc2[nH]1)c1cccs1`, the “hERG current change (%, negative = inhibition) at 10uM” value is -5.12%.

With `CCN1CCCC1CNC(=O)c1cc2c(=O)n(C)c3ccccc3c2n1C` (stereo not shown), the “hERG current change (%, negative = inhibition) at 10uM” value is -18.5%.

Turning to `N#C/C(=C\N1CCCCC1)S(=O)(=O)c1ccc(Cl)cc1`, the “hERG current change (%, negative = inhibition) at 10uM” value is recorded as 15.6%.

For `CCC(C)(C)n1nnnc1C(c1ccc2ncccc2c1)N1CCCC(C)C1` (stereo not shown), the “hERG current change (%, negative = inhibition) at 10uM” value is given as -13.6%.

Take `CC(=O)c1c(C(C)=O)c(C)n(C2CCCCC2)c1C`: the “hERG current change (%, negative = inhibition) at 10uM” value was 2.97%.

As for `O=C(Nc1cccc(Br)c1)/C(=C\c1cccnc1)NC(=O)c1ccco1`, the “hERG current change (%, negative = inhibition) at 10uM” value is reported as -56.6%.

Regarding `CCC(=O)c1ccccc1OCCN1CCN(CC)CC1.O=C(O)C(=O)O`, the “hERG current change (%, negative = inhibition) at 10uM” value is on record as -13.7%.

With `O=C1CSC(c2cn(-c3ccccc3)nc2-c2cccs2)N1Cc1ccccc1` (stereo not shown), the “hERG current change (%, negative = inhibition) at 10uM” value is listed as -1.38%.

In the case of `Oc1cc2ccccc2cc1-c1nnc2n1-c1ccccc1SC2`, the “hERG current change (%, negative = inhibition) at 10uM” value is given as -8.27%.

As to `CCOc1ccc2nc(SCC(=O)NCc3ccco3)sc2c1`, the “hERG current change (%, negative = inhibition) at 10uM” value is listed as -29.8%.

Turning to `Cc1ccc2c(c1)cc(CN(CCc1ccccc1)C(=O)N1CCOCC1)c1nnnn12`, the “hERG current change (%, negative = inhibition) at 10uM” value is listed as -61.3%.

Turning to `O=C(CSc1nc(=O)n(CCCN2CCOCC2)c2c1CCC2)Nc1ccc([N+](=O)[O-])cc1`, the “hERG current change (%, negative = inhibition) at 10uM” value was -60.4%.
